Most compounds without a hit are left out; they make up all but 3.2% or so of the library.
15-hLO inh = blocks human 15-lipoxygenase activity; P16050; 1.4% of 74,000 active; AID 887; purified 15hLO-1, xylenol orange hydroperoxide absorbance; Potency, µM (series often up to 57.1 µM), for inactives: top-dose activity change, negative = inhibition, usual class: inhibitors; also: % is scaled to controls: 0 for no effect and ±100 for the full control effect; nearly all actives have a fitted effect of over 55% in size
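Readout: Fe(III)-xylenol orange absorbance, 573-to-405 nm ratio as reaction progress. Enzyme 40 nM purified human 15hLO-1, substrate 50 uM arachidonic acid, 6 min RT after 15 min compound preincubation; Hepes pH 7.5 buffer with Triton X-100.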
CRE Fsk mod = modulators of forskolin-stimulated CRE signaling in CHO cells; CHO CRE-bla reporter (cAMP response element driving beta-lactamase), forskolin EC10, beta-lactamase ratio; Potency, µM (highest dose often 38.2 µM), without a hit: at the highest dose activity change, negative = inhibition, hits mostly activators; 2.5% of 71,000 active; AID 662; active = well fitted activation curve with a large enough effect in the signal ratio, with a control signal flat, not every such curve was filed as active; inconclusive = small, poorly fitted or top-dose-only effect, or effect the other way, or a change in a side signal; the % refers to the signal ratio; also: % of control where 0% means no effect
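Titrated compounds plus EC10 NKH 477 on CHO CRE-bla cells, 3 h, 37 °C. CCF4, 2 h RT. Ratio 460/530 nm → AC50.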
ALOX15B inhib = 15-hLO-2 (ALOX15B) enzyme inhibition; O15296; purified 15hLO-2, xylenol orange hydroperoxide absorbance; Potency, µM (series often up to 57.1 µM), for the others: top-dose activity change, negative = inhibition, most hits filed as inhibitors; 0.56% of 110,000 active; also: % is scaled to controls: 0 for no effect and ±100 for the full control effect; nearly all actives have a fitted effect of over 60% in size
Target sequence (O15296 whole entry, looked up): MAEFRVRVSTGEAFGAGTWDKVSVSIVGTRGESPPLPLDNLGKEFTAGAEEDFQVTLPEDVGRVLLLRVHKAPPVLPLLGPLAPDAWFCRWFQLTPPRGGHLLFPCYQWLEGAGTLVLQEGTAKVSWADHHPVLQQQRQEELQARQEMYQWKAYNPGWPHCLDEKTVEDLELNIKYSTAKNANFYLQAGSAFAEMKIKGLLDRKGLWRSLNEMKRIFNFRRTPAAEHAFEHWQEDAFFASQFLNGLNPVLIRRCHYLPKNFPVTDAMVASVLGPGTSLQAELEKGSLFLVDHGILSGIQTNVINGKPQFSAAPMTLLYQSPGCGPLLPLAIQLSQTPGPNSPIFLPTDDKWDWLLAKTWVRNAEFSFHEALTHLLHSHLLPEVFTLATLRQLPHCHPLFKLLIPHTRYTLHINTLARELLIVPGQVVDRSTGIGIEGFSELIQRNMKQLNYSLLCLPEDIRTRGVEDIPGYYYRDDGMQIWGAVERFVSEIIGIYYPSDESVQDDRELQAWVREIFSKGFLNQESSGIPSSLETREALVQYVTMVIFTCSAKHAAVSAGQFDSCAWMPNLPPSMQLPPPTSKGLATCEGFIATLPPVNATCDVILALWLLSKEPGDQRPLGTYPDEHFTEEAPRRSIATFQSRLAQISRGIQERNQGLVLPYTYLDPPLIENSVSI
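Purified human 15hLO-2 (50 nM final) preincubated with compounds 15 min at room temperature in 25 mM Hepes pH 7.5, 0.01% Triton X-100, then 45 uM arachidonic acid added for 90 min; hydroperoxide detected via ferrous/xylenol orange, 573/405 nm absorbance ratio.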
ERK AVP block = inhibitors of vasopressin-stimulated ERK signaling pathway. 0.99% of 72,000 active. AID 995. Potency, µM (titrated, usually from 57.5 µM), for the others: top-dose activity, negative = inhibition, hits mostly inhibitors. HEK293-V1b, vasopressin-stimulated pERK AlphaScreen; also: % is scaled to controls: 0 for no effect and ±100 for the full control effect; nearly all actives have a fitted effect of over 55% in size
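qHTS, compounds titrated on V1b-expressing HEK293 cells. Preincubation 30 min at 37C, vasopressin 25 nM for 5 min, lysis 10 min, bead incubation 5 hr at room temperature.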
Numbers without * were called inactive; ? = inconclusive; · = not tested or not shown; ! = a repeat was not active; [ ] = dose if it differs, or a comment. Unless noted, calls follow the shape of the dose curve; as a rule, active = well fitted inhibition curve with a large enough effect; inconclusive = small, poorly fitted or top-dose-only effect; inactive = no such curve, though single readings can be large or run the other way. Potency is read from the fitted curve at half-maximal effect.

SMILES | 15-hLO inh | CRE Fsk mod | ALOX15B inhib | ERK AVP block
COc1ccc(-n2c(=O)cnc3cnc(N(C)C)nc32)cc1 | 1.8% | 10µM* | -19.0% | -29.9%
O=C(O)CCn1nnc(-c2cccs2)n1 | 9.2% | -1.5% | 1.2% | -6.2%
O=C(c1c(F)cccc1F)N1CCN(c2ccccc2F)CC1 | -11.9% | ? | -4.2% | 19.4%
FC(F)(F)c1ccccc1-c1nccc(N2CCNCC2)n1 | 6.5% | -2.0% | -1.6% | 9.8%
O=C1C2C3CCCC3=C3CCCC3C2C(=O)N1c1ccc(F)cc1 (configuration not stated) | 3.16µM* | -9.1% | 4.7% | -12.8%
Cn1c(C(=O)NCc2ccccn2)cc2c(=O)n3ccccc3nc21 | 2.1% | 2µM* | · | 4.2%
O=C(c1cccc(C(=O)N2CCN(c3ccccc3F)CC2)c1)N1CCN(c2ccccc2F)CC1 | 5.3%[11.4 µM] | ? | 1.0% | 15.8µM*
CCN(CC)c1ccc(/C=N/NC(=O)c2ccc(O)cc2)cc1 | ? | · | 29.9% | -6.8%
CN(Cc1cccc2ccccc12)Cc1cccc2ccccc12 | -5.9%[11.4 µM] | -5.3%[7.6 µM] | 2.2%[11.4 µM] | 2.7%[11.5 µM]
CCn1nc(NC(=O)c2cccnc2)c2cc3cccc(C)c3nc21 | 5.2% | -1.0% | -10.4% | 4.0%
Cc1cc2c(cc(C(=O)OCC(=O)NCc3cccs3)n2C(C)C)o1 | -23.3% | 10µM* | -11.7% | 7.5%
Cc1cc(NCCCN2CCOCC2)n2ncc(-c3ccc(Cl)cc3)c2n1 | -9.6% | 1.58µM* | 37.7% | -2.4%
CC(=O)NCCNc1cc(-c2ccccc2CN(C)C)ncn1 | 8.9% | -2.3% | -7.3% | 10.8%
NC(=O)c1ccccc1OCC(=O)NC12CC3CC(CC(C3)C1)C2 | · | · | 15.1% | ·
Cc1cccc(CNc2ncnc3ccc(-c4ccc(C(=O)N(C)C)cc4)cc23)c1 | -6.2% | ? | 68.4% | 20µM*
c1ccc(-c2nnc(CSc3nnc(-c4cccs4)o3)o2)cc1 | -25.5% | ? | -9.0% | -29.4%
O=C(CCC1COc2ccccc2O1)Nc1ccccn1 (configuration not stated) | 2.7% | 10µM* | 3.1% | 2.4%
Cc1ccc2cc3c(NC(=O)C(C)C)nn(C)c3nc2c1 | 3.7% | 15.8µM* | -4.6% | 14.8%
COc1ccc(N2CCN(Cc3nc4c(c(=O)[nH]c(=O)n4C)n3CCCc3ccccc3)CC2)cc1 | -4.6% | 10µM* | · | 8.4%
O=C(NC1CCCC1)C(c1ccsc1)N(Cc1ccco1)C(=O)Cc1cccs1 (configuration not stated) | 0.398µM* | -9.4% | -1.2% | ?
N#C/C(=C\c1ccccc1)C(=O)NC(=O)Oc1ccccc1 | · | · | -6.7% | ·
COCCNc1nc(-c2ccc(C(=O)N(C)C)cc2)nc2ccccc12 | 72.1% | ? | 3.4% | 5.7%
COc1ccc(C)cc1NC(=O)CSc1nnc(-c2ccccn2)n1Cc1ccco1 | -10.1% | 1.58µM* | -0.7% | -18.7%
CS(=O)(=O)Nc1cccc(-c2nc(NCc3cccnc3)c3ccccc3n2)c1 | -9.8% | 3.98µM* | 5.3% | -27.4%
Oc1cc(O)c2c(c1)O[C@H](c1ccc(O)c(O)c1)[C@@H](O)C2 | -7.3%[25.6 µM] | ? | -9.4% | -4.1%
SMILES | 15-hLO inh | CRE Fsk mod | ALOX15B inhib | ERK AVP block
CCc1nc(N)c(C#N)c(-c2ccncc2)c1C | -9.9% | ? | -4.8% | ?
Cc1ccc2[nH]c(=O)c(C(c3nnnn3CC3CCCO3)N3CCc4ccccc4C3)cc2c1 (configuration not stated) | -2.6% | -5.6% | -21.2% | -6.7%
COc1ccc(-c2nc3cnc(Oc4cccc(Cl)c4)nc3n(C[C@H]3CCCO3)c2=O)cc1 | 7.1% | ? | -5.4% | -8.6%
O=c1c(O)c(-c2cc(O)c(O)c(O)c2)oc2cc(O)cc(O)c12 | 2.51µM* | ? | ? | 3.8%
CC(C)=CCCC(C)N(C=O)C(C)CCC=C(C)C (configuration not stated) | 7.94µM* | 13.3% | · | 17.0%
COc1ccc(C2CC(C(F)(F)F)n3nc(C(=O)NCc4c(C)nn(C)c4C)c(Cl)c3N2)cc1 (configuration not stated) | 9.8% | -4.6% | -1.0% | 21.5%
Cc1noc(NS(=O)(=O)c2ccc(NC(=O)COc3ccc(Cl)cc3Cl)cc2)c1C | ? | ? | -5.3% | 2.51µM*
CN(CC(=O)O)CC(=O)O | 23.9%[11.4 µM] | 12.4%[7.6 µM] | -2.3%[11.4 µM] | 0.3%[11.5 µM]
CCCC(=O)c1c(NC(C)C)cc(C)oc1=O | 5.4% | 12.6µM* | -0.1% | -28.6%
Nc1nc(CN2CCN(c3cccc(Cl)c3)CC2)nc(N2CCCc3ccccc32)n1 | -20.0% | ? | 32.2% | 6.31µM*
COc1ncc2ncc(=O)n(Cc3cccs3)c2n1 | 13.0% | 3.3% | ? | -21.7%
COc1ccc(C2=Nn3c(nnc3-c3cccnc3)SC2)cc1 | -4.7% | 10µM* | · | -25.9%
CCC1CCc2c(sc(NC(=O)c3ccoc3C)c2C(N)=O)C1 (configuration not stated) | -15.7% | 10µM* | -15.5% | -2.5%
CCN(CC)S(=O)(=O)c1ccc(Cl)c(C(=O)Nc2nncs2)c1 | -1.1% | ? | 2.5% | -5.8%
COc1ccc(CCNC(=O)c2ccc(=O)[nH]n2)cc1OC | · | · | 0.4% | ·
CCC(=O)Nc1nn(C)c2nc3c(C)cccc3cc12 | -13.9% | 10µM* | · | 26.4%
CCN(CC)S(=O)(=O)c1cc(C(=O)Nc2nncs2)c(Cl)cc1Cl | -7.1% | ? | 0.4% | 31.6µM*
COc1ncc2nc(CCc3ccccc3)c(=O)n(CCc3ccccc3)c2n1 | -29.0% | ? | -0.9% | -3.7%
COc1c2occc2cc2ccc(=O)oc12 | 20.2%[25.6 µM] | 15.8µM*! | 5.8% | ?
Cn1c(=O)[nH]c(=O)c2c1nc(CN1CCN(c3cccc(Cl)c3)CC1)n2Cc1ccccc1Cl | -5.3% | 8.0% | -4.4% | ·
Nc1c2ccccc2nc2ccccc12 | -0.8% | 12.6µM* | -10.9% | 17.1%
COC(=O)c1c(NC(=O)c2ccco2)sc(C(=O)Nc2ccc(F)cc2)c1C | -1.5% | 3.2% | -13.1% | -7.0%
CN(C)c1ccc(N=Cc2nc(-c3ccccc3)oc2O)cc1 | -21.4% | -12.6% | ? | 12.6µM*
Nc1c2c(nc3ccccc13)CCC[C@H]2O | 3.1% | 4.0% | -1.7% | 1.8%
CCn1cc(C(=O)OCc2cccc(Br)c2)c(=O)c2ccc(C)nc21 | -17.3% | ? | -10.7% | -4.1%
SMILES | 15-hLO inh | CRE Fsk mod | ALOX15B inhib | ERK AVP block
C/C=C/COC(=O)c1[nH]c2c(c1C)C(=O)CC(c1ccc(N(C)C)cc1)C2 (configuration not stated) | 4.2% | 12.9% | -6.5% | ?
C=CC(=O)OCCCC | -0.6% | -7.3% | 8.6% | 10.2%
CC1(C(=O)Nc2nccs2)Cc2ccccc2C(=O)O1 (configuration not stated) | ? | ? | 2.7% | 25.1µM*
CCN(CC)CCCNC(=O)c1ccc(-n2c(=O)c(=O)[nH]c3ccccc32)cc1 | 0.2% | · | · | ·
CN(C)c1ncc2nc(-c3ccccc3)c(=O)n(-c3ccccc3)c2n1 | -5.9% | ? | 3.5% | -15.8%
COc1cc(N)c(Cl)cc1C(=O)N[C@H]1CCN(CCCOc2ccc(F)cc2)C[C@@H]1OC | ? | ? | 42.8% | 31.6µM*
COc1ccc2oc(-c3ccccc3)c(OC)c(=O)c2c1 | 14.8%[25.6 µM] | 9.0% | -4.4% | 10.6%

Screens (PubChem)
